Laboratory results as given in PubChem BioAssay (NCI).
“And” between values parts separate entries of the source, which are not always exact repeats. Equal values may be shown once. This is part of a sample that, as a whole, favours compounds with a hit. Of some 83,000 tested, about 20% had one in any assay.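 Results are percent growth after 48 hours of single-concentration exposure. 100 means growth as in untreated cells, lower positive values show inhibition; negative values down to -100 show cell death.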 The source made the active and inactive calls. Rule for the calls: active = growth percent below 10; inactive = the rest.

The compounds below were run on MDA-MB-468 breast (assay: NCI-60 one-dose screen, 48 h (100 = growth as untreated, 0 = no growth, -100 = all killed)). Conditions: 10 µM unless noted.

Row | Structure (SMILES) | growth
1 | Cc1ccc[n+](CC(=O)c2cccc3ccccc23)c1 | 80.2% (inactive)
2 | COC(=O)CNC(=O)c1ccc(NC(=O)c2[nH]c(C)c(Cl)c2Cl)c(O[C@H]2CCNC2)c1 | 112% (inactive)
3 | N=c1ccc2nc3ccc(N)cc3sc-2c1 | -16.2% (active)
4 | CCN(CC)CCNC(Cc1ccccc1)c1ccc(OCc2ccccc2)cc1 (stereo not given) | 66.4% (inactive)
5 | CCCCN(CCCC)CCCCCCCCC(O)c1cc2ccccc2c2ccccc12 (stereo not given) | 29.1% (inactive)
6 | COc1cc2c(cc1OC)C(CC1(O)CCCCC1)N(S(=O)(=O)c1ccc(C)cc1)CC2 (stereo not given) | 44.4% [100 µM] (inactive)
7 | COc1c(O)cc2oc3cc(O)c(CC=C(C)C)c(O)c3c(=O)c2c1CC=C(C)C | 71.2% (inactive)
8 | Cn1cc(-c2nc(-c3c[nH]c4ncccc34)cs2)c2ccccc21 | -19% (active)
9 | Cc1cccc(NC(=O)c2sc3nc4c(cc3c2N)CCCC4)c1 | 24.7% (inactive)
10 | COc1ccc(C(CC(=O)c2ccc3c(c2)OCO3)C(=O)O)cc1OC (stereo not given) | 114% (inactive) and 103% (inactive)
11 | Cc1cccc(N=NC(=S)NNc2cccc(C)c2)c1 | 116% (inactive)
12 | COc1ccc(/C(C)=C(\c2ccc(Cl)cc2)c2ccc(OCCN3CCCCC3)cc2)cc1 | 55.5% (inactive)
13 | N[C@@H](CC/[N+]([O-])=N/O)C(=O)O | 97.4% (inactive)
14 | Nc1cc(O)cc2cccnc12 | 109% (inactive)
15 | Oc1ccc(CSc2nnc(-c3ccc(Br)cc3)o2)c2cccnc12 | 35.4% (inactive)
16 | Cc1ccc2c(n1)C(=O)C(Cl)=C(Nc1ccccc1C(=O)OC(C)(C)C)C2=O | -76.5% (active)
17 | O=C1C2=C(Nc3cc(Cl)ccc3N2)OC1c1c[nH]c2ccc(COc3ccccc3)cc12 (stereo not given) | 48.2% (inactive)
18 | OC(c1cc(-c2cccc(Cl)c2)nc2ccccc12)C1CCCCN1 (stereo not given) | -77.5% (active)
19 | COc1ccc(-c2cs/c(=N\N=C\c3ccc(O)cc3O)n2/N=C/c2ccc(O)cc2O)cc1 | -23.3% (active)
20 | COc1ccc(Cn2cc3c(c2)-c2oncc2CC3)cc1OC | -7.7% (active)

Row | Structure (SMILES) | growth
21 | S=C(N/N=C/c1cc(Cl)cc(Cl)c1)NC12CC3CC(CC(C3)C1)C2 | 104% (inactive)
22 | CC(=O)C1=C(O)C=C2Oc3c(C(=O)/C=C/c4c(Cl)cccc4Cl)c(O)c(C)c(O)c3[C@]2(C)C1=O | -39.7% (active)
23 | Clc1cccc(Cl)c1/C=C/c1cc(/C=C/c2c(Cl)cccc2Cl)[nH]n1 | 12.4% (inactive)
24 | CCn1cc(CNc2ccc(C(=O)Nc3cc4cc(OC)c(OC)cc4c(C)n3)cc2)c(C)n1 | 23.2% (inactive)
25 | Cc1ccc(S(=O)(=O)NCCNc2nccc(-c3c(-c4ccc(O)cc4)nc4sccn34)n2)cc1 | 85.3% (inactive)
26 | O=c1[nH]c2ccccc2n2cc3cccnc3c12 | -5.08% (active)
27 | COc1ccc(CCN2C(=O)CSC2=S)cc1OC | -2.77% (active)
28 | COc1cccc2c1C(=O)c1c(O)c3c(c(O)c1C2=O)C[C@@](O)(C(=O)CO)C[C@@H]3OC1CC(OC(C)=O)C(OC(C)=O)C(C)O1 (stereo not given in full) | -25.8% (active)
29 | COc1ccc(-c2cc(-c3cc(-c4ccc(OC)cc4)nc(N)n3)nc(N)n2)cc1 | 104% (inactive)
30 | CN1CCN(Cc2ccc(NC(=O)c3cccc(C#Cc4cnc(N)c5ncccc45)c3F)cc2C(F)(F)F)CC1 | 70.6% (inactive)
31 | CCSC1=CC(=O)c2ccccc2C1=O | -88.1% (active)
32 | O=C1C(OCCOc2ccccc2)=C(OCCOc2ccccc2)C(=O)c2ccccc21 | 72.9% (inactive)
33 | COc1ccccc1-n1c(-c2sc(NC(C)=O)nc2C)n[nH]c1=S | 124% (inactive)
34 | O=C1C(N2CCOCC2)=C(I)C(=O)c2ncccc21 | 42% (inactive)
35 | COc1ccc(-c2nc3ccc(-c4nnc(SCC(=O)Nc5ccc(C(=O)/C=C/c6ccc(Cl)cc6)cc5)o4)cc3[nH]2)cc1OC | 102% (inactive)
36 | Cc1cc(C)c(C#N)c(Sc2nc(C)c([N+](=O)[O-])c(C)c2C#N)n1 | 46% (inactive)
37 | OC(CCN1CCCC1)(c1ccccc1)C1CCCCC1 (stereo not given) | 92% (inactive)
38 | CCCCCCNC(=O)Oc1ccc(/C(=C(\C)c2ccccc2)c2ccc(OCCN3CCCCC3)cc2)cc1 | 64.2% (inactive)
39 | Cc1c(Cc2ccccc2)c(=O)oc2c(C)c(OCC(=O)n3nc(C#N)cc3N)ccc12 | 114% (inactive)
40 | C=CCn1c(SCC(=O)Nc2ccc(C(=O)/C=C/c3ccc(Br)cc3)cc2)nnc1-c1c[nH]c2ccccc12 | 85.8% (inactive)
